# According to article PMC8769072, “Proteome‐scale mapping of binding sites in the unstructured regions of the human proteome” (Molecular Systems Biology, 2022):
# Biological target: TSG101 1-145, Q99816
# Sequence (Q99816 1-145): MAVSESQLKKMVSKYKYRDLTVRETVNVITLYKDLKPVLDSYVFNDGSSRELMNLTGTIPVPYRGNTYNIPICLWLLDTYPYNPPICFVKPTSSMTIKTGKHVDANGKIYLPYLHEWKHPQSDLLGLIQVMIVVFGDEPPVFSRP
row,Binder,selected by phage display
1,"PSAPPQVQLPVSLDLP [ZFHX4, Q86UP3]",confidence 2 (active)
2,"VQPSAPEHSSLASWLL [GUCY1B2, O75343]",confidence 4 (active)
3,"LTPTAPSRTGSVQTPP [SSFA2, P28290]",confidence 4 (active)
4,"VPSAPIDPQAQLEADK [PKNOX2, Q96KN3]",confidence 2 (active)
5,"NLSLTPSAPSLTLEAG [SRCAP, Q6ZRS2]",confidence 3 (active)
6,"GPTAPPAPGPTAPPAF [SUFU, Q9UMX1]",confidence 2 (active)
7,"SLMPSAPHPVKEASPG [TET1, Q8NFU7]",confidence 3 (active)
8,"VPNMPSAPQAYSELQM [UBAP1, Q9NZ09]",confidence 3 (active)
9,"APSAPPAPPAPPESTV [ATOH8, Q96SQ7]",confidence 3 (active)
10,"PTAPPLQPHPGLHHQS [CHD7, Q9P2D1]",confidence 4 (active)
11,"DAPLLQPSAPSSSSSQ [GGA3, Q9NZ52]",confidence 2 (active)
12,"AGPGGGLTPSAPPYGA [PIP4P1, Q86T03]",confidence 3 (active)
13,"GAMAVTANPPSNPYWI [ATP10D, Q9P241]",confidence 2 (active)
14,"ANTDPTAPPYDTLLVF [CDH3, P22223]",confidence 2 (active)
15,"EALLTPLPPSAPPSVD [NPIPA3, F8WFD2]",confidence 3 (active)
16,"EEQAGTVASAPLGHSD [LRRFIP1, Q32MZ4]",confidence 4 (active)
17,"LSRTFLSIPSAPPLYL [CCDC168, Q8NDH2]",confidence 2 (active)
18,"LLPETVSPSAPSWREP [CBX6, O95503]",confidence 3 (active)
19,"PLEPSAPSKLHSVTGI [BEST1, O76090]",confidence 3 (active)
20,"EMAVVLNGGTIPTAPP [GPRC5B, Q9NZH0]",confidence 4 (active)
21,"PSAPTPPIPSPPSTLP [ANTXR1, Q9H6X2]",confidence 2 (active)
22,"DSTVHTSATAPTYIAN [MGAM2, Q2M2H8]",confidence 3 (active)
23,"KPSAPPAPELNNSLHP [KMT2D, O14686]",confidence 3 (active)
24,"PTLQPSAPQQARDPFE [DENND1A, Q8TEH3]",confidence 2 (active)
25,"PSAAEHIVSPSAPAGD [TACC2, O95359]",confidence 2 (active)

# Biological target: USP7 53-206, Q93009
# Sequence (Q93009 53-206): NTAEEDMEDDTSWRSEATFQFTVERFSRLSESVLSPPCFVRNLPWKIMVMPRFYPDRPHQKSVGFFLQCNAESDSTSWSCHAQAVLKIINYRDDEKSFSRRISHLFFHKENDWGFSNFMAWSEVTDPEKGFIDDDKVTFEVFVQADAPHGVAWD
row,Binder,selected by phage display
1,"DAASSSGSSSHAHVNS [RTTN, Q86VV8]",confidence 3 (active)
2,"HDATASSSSAAATVRA [BSN, Q9UPA5]",confidence 4 (active)
3,"LSNSESKATSSLMMLD [SIX4, Q9UIU6]",confidence 2 (active)
4,"PSVPSVSTTSVTMPNV [TSC22D2, O75157]",confidence 4 (active)
5,"SSSSSLSSASSSSTVV [ING3, Q9NXR8]",confidence 2 (active)
6,"STMPESPSSSTTATTT [SP4, Q02446]",confidence 3 (active)
